Laboratory results reported in the supplement of paper PMC11417369.
± gives the standard deviation of the averaged measurements. In all, about 25,000 sequences were measured (“ln(normalized median fluorescence intensity)”: median about 8.6, highest 2% from about 10 on). Many of the other results were omitted from the sample, so the highest values are more common in it than they were.

What follows are sequences tested on PfAP2-EXP AP2 domain (GST-tagged) (assay: gcPBM binding intensity (ln(normalized median fluorescence intensity)); higher = stronger DNA binding).
How it was run: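 GST-tagged P. falciparum DNA-binding domains, expressed in E. coli (about 25 μg on average), were applied for 1 h to an Agilent 4 × 180k array of primer-extended double-stranded 36-bp intergenic genomic probes plus negative controls. The binding buffer was 1× PBS with 1% milk, 0.2 mg/ml BSA, 0.5% salmon testes DNA and 0.03% Triton X-100. Bound protein was detected with Alexa488 anti-GST antibody and scanned at 488 nm. Binding intensity is the highest Masliner-normalised natural-log median intensity across replicate spots of either probe orientation.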

Row | Sequence | gcPBM binding intensity (ln)
1 | TTTTATACATAAATGTGTACGTATATATAATGAATT [XGTACX_site2762] | 8.59 ± 0.32
2 | TTTATAAAAATGAACACACACATATAAATATAAATA [CACACA_site7607] | 8.65 ± 0.44
3 | ATAAGTAATATAATATGTACATATATATATATATAT [XGTACX_site3818] | 10.2 ± 0.37
4 | ATATTTATTTATTTATGTACGCACACAGTTGATATT [XGTACX_site5808] | 8.92 ± 0.4
5 | TATATATATACATATTGTACATGTGTATATTTTTTT [XGTACX_site361] | 8.93 ± 0.042
6 | TATATATATAAGATTGTGCACATTAAAATGATAGAA [GTGCAC_site9621] | 9.265 ± 0.049
7 | TTGGATAAAAAATATGTACACACATATAGATATCTA [CACACA_site8862] | 8.48 ± 0.31
8 | TATAAAATTACATTTTGTCATTTATTTTTTCCCACT [TGCATGCA_negctrl_site110] | 8.28 ± 0.45
9 | TTTTCCTTATATTATGCATGCAGGGTTTGACATTAT [TGCATGCA_site826] | 10.3 ± 0.34
10 | TATATATATACTTAATGTACATATATATATATATAT [XGTACX_site3102] | 10.3 ± 0.2
11 | TGTAGTCTGGAGAAACGTACACAGTATCTGGTAACA [XGTACX_site4938] | 8.34 ± 0.36
12 | TGTATGAAATATATTACACACATATATAATATATAT [CACACA_site793] | 8.36 ± 0.3
13 | TTATTCTTTAACTAAAATTATATATATATATTATAC [CACACA_negctrl_site1597] | 8.38 ± 0.34
14 | ATATATTTATTTATATGTACATATTATATATTATAG [XGTACX_site3371] | 8.55 ± 0.35
15 | TATAAAATAAAAGTAAATATATATATATATATATAT [TGCATGCA_negctrl_site208] | 10.1 ± 0.3
16 | CAAGAAAATTGACACACACACATATTTATATTTATA [CACACA_site7766] | 8.36 ± 0.48
17 | ATGCATATATTTATGTGTACATATATTTGTAGGGGG [XGTACX_site6063] | 10.6 ± 0.19
18 | ATAAATAAATAAGTACATATATATATGTATATATAT [TGCATGCA_negctrl_site223] | 8.775 ± 0.021
19 | TATTAAAATATTTATACACACATAATTTTGATAAAT [CACACA_site4486] | 8.19 ± 0.43
20 | ATGAAGATTTAAAAATGTACATATGATCTATGTCCT [XGTACX_site8409] | 8.38 ± 0.36
21 | TATATAGTTTATATTTGTACATATAGACATTTATAA [XGTACX_site6414] | 8.23 ± 0.3
22 | TATATATTAGAAGATAGTACATATATATTTATTAAT [XGTACX_site1011] | 8.53 ± 0.24
23 | TTATTAAATGAAAAATGTACATATAAATGATTATAT [XGTACX_site2788] | 8.51 ± 0.25
24 | GAATTAATTTTAAAACGTACATGGGTGTATTTACAC [XGTACX_site5939] | 8.86 ± 0.3
